Screens: PubChem BioAssay, several laboratories
Rows were chosen to be rich in hits. Some 3.7% of all compounds tested hit in one or more screens of this group.
Anthrax LF prot = Bacillus anthracis LF protease inhibitors, primary screen, biochemical, multiplex microsphere, MLPCN library; Lethal factor (Bacillus anthracis), P15917; multiplex microsphere protease cleavage assay; inhibition, % at 10 µM; actives 0.12% (n = 360,000); further: plate controls were buffer without enzyme for full effect and enzyme alone for no effect
Bead autofluor = counter-screen for toxin protease inhibitors: compound fluorescence. actives 3.1% (n = 360,000). fluorescence intensity (concentration not given with the values). compound autofluorescence counterscreen, microsphere flow cytometry; active compounds read high; in the data active means fluorescence intensity above about 16000; inconclusive means no clear call, values can overlap the other calls
BoNT-A LC inh2 = BoNT/A light chain protease inhibitors, primary screen, biochemical, flow cytometry, MLPCN library; multiplex microsphere protease substrate cleavage; AID 588499, 2011; inhibition, % at 10 µM; actives 0.17% (n = 360,000); Botulinum neurotoxin type A light chain protease (Clostridium botulinum A str. ATCC 3502); further: plate controls were buffer without enzyme for full effect and enzyme alone for no effect
MazEF act = activators of E. coli MazEF toxin-antitoxin RNase, primary screen, biochemical, fluorescence, uHTS | Endoribonuclease toxin MazF (Escherichia coli (strain K12)), P0AE70 | FAM/BHQ RNA-DNA oligo cleavage fluorescence, 5 h | activation, % at 20 µM | actives 0.32% (n = 350,000) | AID 504720, 2011; in the data active means activation above about 50%
BoNT F protease = BoNT/F light chain protease inhibitors, primary screen, biochemical, flow cytometry, MLPCN library; Botulinum neurotoxin type F light chain protease (Clostridium botulinum); Multiplex microsphere protease cleavage assay; inhibition, % at 10 µM; actives 0.22% (n = 360,000); AID 588497, 2011; in the data active means inhibition above about 35%, passing the limit was not always enough; inconclusive means no clear call, values can overlap the other calls; further: plate controls were buffer without enzyme for full effect and enzyme alone for no effect
An asterisk follows results filed as active. Unless noted, no stated cut-off is given here; in the data, active means inhibition above about 30%; inconclusive means no clear call, values can overlap the other calls; inactive means below that.

`O=C(Nc1ccc(F)cc1)c1cnc(-c2ccccc2)nc1-c1ccccc1` gave Anthrax LF prot -8, Bead autofluor 18660*, BoNT-A LC inh2 inconclusive, MazEF act 4 and BoNT F protease 8.
For CC1CC(=O)Nc2ccccc2N1C(=O)COc1ccccc1C(N)=O (stereo not drawn) the results were Anthrax LF prot -9, Bead autofluor 3731, BoNT-A LC inh2 -1, MazEF act 5 and BoNT F protease -7.
For CC1CCN(C(=O)CSc2ccc(-c3ccc(F)cc3)nn2)CC1 the results were Anthrax LF prot -1, Bead autofluor 23070*, BoNT-A LC inh2 1, MazEF act -14 and BoNT F protease 1.
For Cc1cc(C)n2nc(SC(C)C(=O)N3CCC4(CC3)OCCO4)nc2n1 (stereo not drawn) the results were Anthrax LF prot -1, Bead autofluor 24597*, BoNT-A LC inh2 inconclusive, MazEF act 1 and BoNT F protease -6.
Screening CCc1ccc(/C=C2/SC(N3CCOCC3)=NC2=O)cc1 returned Anthrax LF prot -5, Bead autofluor 5431, BoNT-A LC inh2 0, MazEF act 7 and BoNT F protease -3.
`NC(=O)Cn1nnc(-c2ccc(C(F)(F)F)cc2)n1` gave Anthrax LF prot -2, Bead autofluor 21710*, BoNT-A LC inh2 inconclusive, MazEF act 3 and BoNT F protease -10.
Screening O=C(O)COc1ccccc1C=NNC(=O)c1ccccc1NS(=O)(=O)c1cccs1 returned Anthrax LF prot 1, Bead autofluor 3455, BoNT-A LC inh2 0, MazEF act 0 and BoNT F protease 3.
`O=S(=O)(c1cccc(S(=O)(=O)N2CCCC2)c1)c1cccc(S(=O)(=O)N2CCCC2)c1` gave Anthrax LF prot -3, Bead autofluor 21252*, BoNT-A LC inh2 inconclusive, MazEF act -4 and BoNT F protease -4.
For O=C(Cc1cccs1)N1CCC(c2nc3c(nnn3Cc3ccccc3)c(=O)[nH]2)CC1 the results were Anthrax LF prot 0, Bead autofluor 20008*, BoNT-A LC inh2 -1, MazEF act 3 and BoNT F protease -4.
For CSCCC(NC(=O)c1cncc(Br)c1)C(=O)O (stereo not drawn) the results were Anthrax LF prot -6, Bead autofluor 20225*, BoNT-A LC inh2 8, MazEF act -8 and BoNT F protease 7.
CCC1CCCCN1C(=O)N[C@@H](Cc1ccccc1)C(=O)O (stereo partly drawn) was read as Anthrax LF prot 0, Bead autofluor 23663*, BoNT-A LC inh2 0, MazEF act 14 and BoNT F protease -3.
Cc1ccccc1-c1nnc(SCC(=O)Nc2cccc(C)c2C)o1 was read as Anthrax LF prot -3, Bead autofluor 19363*, BoNT-A LC inh2 inconclusive, MazEF act -11 and BoNT F protease 5.
Screening Cc1ccc(-c2nn3c(C)nnc3s2)cc1NC(=O)c1ccc(-c2ccc(Cl)cc2Cl)o1 returned Anthrax LF prot 2, Bead autofluor 16181*, BoNT-A LC inh2 inconclusive, MazEF act -242 and BoNT F protease 2.
For O=C(NC1CCCC1)c1ccc(CS(=O)(=O)c2cccc(C(F)(F)F)c2)o1 the results were Anthrax LF prot -1, Bead autofluor 22398*, BoNT-A LC inh2 -1, MazEF act -9 and BoNT F protease -4.
For Nc1c(S(=O)(=O)c2cccc(Cl)c2)c2nc3ccccc3nc2n1CCN1CCOCC1 the results were Anthrax LF prot -5, Bead autofluor 16491*, BoNT-A LC inh2 0, MazEF act -4 and BoNT F protease -5.
For COC(=O)[C@H](CCSC)NC(=O)Nc1ccc(C)c(C)c1 the results were Anthrax LF prot 2, Bead autofluor 21760*, BoNT-A LC inh2 4, MazEF act 10 and BoNT F protease 5.
For COc1cccc(C(c2nnnn2C(C)(C)C)N2CCN(C/C=C/c3ccccc3)CC2)c1OC (stereo not drawn) the results were Anthrax LF prot -2, Bead autofluor 5460, BoNT-A LC inh2 0 and BoNT F protease -2.
For O=C(CCNc1ccc(F)cc1)c1cccc([N+](=O)[O-])c1 the results were Anthrax LF prot -2, Bead autofluor 20472*, BoNT-A LC inh2 inconclusive, MazEF act 0 and BoNT F protease -2.
For O[C@@H]1C[C@H](c2ccc(Cl)cc2)N(Cc2cccs2)C[C@H]1n1cc(-c2ccc(F)cc2)nn1 the results were Anthrax LF prot -4, Bead autofluor 2900, BoNT-A LC inh2 0, MazEF act -7 and BoNT F protease 2.
`C=CCn1c(Cc2cccs2)nnc1SCC(=O)c1ccc(F)cc1` gave Anthrax LF prot -6, Bead autofluor 9208, BoNT-A LC inh2 -1, MazEF act 5 and BoNT F protease -17.
Screening COc1cc(C2SCC(=O)Nc3c2c(C)nn3-c2ccccc2)cc(OC)c1OC (stereo not drawn) returned Anthrax LF prot -2, Bead autofluor 19341*, BoNT-A LC inh2 3, MazEF act 3 and BoNT F protease 4.
Screening Cc1ccc(-n2c(Cc3cccs3)nnc2SCC(N)=O)cc1 returned Anthrax LF prot -1, Bead autofluor 16452*, BoNT-A LC inh2 inconclusive, MazEF act 1 and BoNT F protease 0.
Screening COc1cc2c(cc1OC)[C@@H](NC(=O)CCc1ccccc1)[C@H](O)C2 returned Anthrax LF prot -2, Bead autofluor 3831, BoNT-A LC inh2 -1, MazEF act -1 and BoNT F protease -3.
For Cc1nc2ccccc2c2nc(NC(=O)Cc3ccccc3)nn12 the results were Anthrax LF prot -8, Bead autofluor 17263*, BoNT-A LC inh2 inconclusive, MazEF act -7 and BoNT F protease -7.
O=C(O)c1cc(N2C(=O)C3C4C=CC(C4)C3C2=O)ccc1NCc1cccnc1 (stereo not drawn) was read as Anthrax LF prot -2, Bead autofluor 23049*, BoNT-A LC inh2 0, MazEF act 8 and BoNT F protease -1.
CCOc1ccccc1NC(=O)Cn1cnc2c(cnn2-c2ccc(C)c(C)c2)c1=O was read as Anthrax LF prot -3, Bead autofluor 2820, BoNT-A LC inh2 0, MazEF act 162* and BoNT F protease -3.
Screening COC(=O)[C@H](CCSC)NC(=O)Cn1cnc2c(SC)nc(N)nc21 returned Anthrax LF prot -4, Bead autofluor 3776, BoNT-A LC inh2 0, MazEF act 12 and BoNT F protease -1.
Screening Cc1cc(OCCCCN2C(=O)NC(C)(C)C2=O)cc(C)c1Cl returned Anthrax LF prot -2, Bead autofluor 23207*, BoNT-A LC inh2 0, MazEF act 2 and BoNT F protease 0.
O=C(CN1CCCC1c1cccs1)Nc1cc(S(=O)(=O)N2CCCCC2)ccc1Cl (stereo not drawn) was read as Anthrax LF prot -2, Bead autofluor inconclusive, BoNT-A LC inh2 -7, MazEF act -3 and BoNT F protease -15.
For CCc1nc2ccc(C(=O)NCCOc3ccc(OC)cc3)cn2c1N(C)CCCc1ccccc1 the results were Anthrax LF prot -5, Bead autofluor 3682, BoNT-A LC inh2 0 and BoNT F protease -10.
Screening N=c1n(-c2ccccc2)c(O)cc(=O)n1-c1ccccc1 returned Anthrax LF prot 0, Bead autofluor 22975*, BoNT-A LC inh2 -3, MazEF act 2 and BoNT F protease -7.
CCOc1cc(C2C(C#N)=C(N)OC(C)=C2C(C)=O)c(Br)c(Br)c1OC(C)C (stereo not drawn) was read as Anthrax LF prot 0, Bead autofluor 21864*, BoNT-A LC inh2 3, MazEF act -9 and BoNT F protease 4.
Screening CCOc1ccc(NC(=O)c2ccc(S(=O)(=O)N(C)C)cc2)cc1 returned Anthrax LF prot -12, Bead autofluor 5536, BoNT-A LC inh2 -1, MazEF act -3 and BoNT F protease -12.
